Source: PubChem BioAssay (National Center for Advancing Translational Sciences (NCATS))
Rows were chosen to be rich in hits. Some 0.85% of all compounds tested hit in one or more screens of this group.
B2AR arrestin – beta2AR (human) beta-arrestin recruitment activity | P07550 | beta-arrestin recruitment to beta2AR, cell-based reporter | Potency, µM (doses to about 46.1 µM), without a hit: top-dose activation, most hits filed as activators | 330,000 compounds, 0.02% hits | AID 492947;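 note: potency is the fitted concentration of half-maximal effect; 0% = DMSO controls and full agonism = EC100 isoproterenol or metaproterenol; nearly all actives have a fitted effect of over 65% in size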
Target sequence (P07550 whole entry, looked up): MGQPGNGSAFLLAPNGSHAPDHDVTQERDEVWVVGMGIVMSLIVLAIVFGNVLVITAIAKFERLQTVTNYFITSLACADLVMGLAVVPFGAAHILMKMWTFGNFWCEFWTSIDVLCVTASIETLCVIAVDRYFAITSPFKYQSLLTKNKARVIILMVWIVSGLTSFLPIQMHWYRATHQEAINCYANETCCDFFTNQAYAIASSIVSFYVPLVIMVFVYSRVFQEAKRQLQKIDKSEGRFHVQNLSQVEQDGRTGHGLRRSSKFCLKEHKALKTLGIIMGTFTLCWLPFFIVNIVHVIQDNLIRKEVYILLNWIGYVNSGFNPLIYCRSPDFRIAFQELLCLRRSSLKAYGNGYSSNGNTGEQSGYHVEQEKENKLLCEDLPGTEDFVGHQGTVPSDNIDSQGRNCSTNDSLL
FBPA coupling cs – coupling enzyme interference in Giardia aldolase counter-screen; AID 2472; activity change, negative = inhibition, % at 58.2 µM, hits read low; 290,000 compounds, 0.67% hits; coupling enzyme system counterscreen, AmpLite Red fluorescence; in the data active = activity change below about -30%
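Coupling enzymes only (glyceraldehyde-3-phosphate) + compound, at 57.5 uM final, 10 min RT; add substrate/coupling/AmpLite Red mix, 20 min RT; fluorescence ex 525/em 598 nm. Actives flag coupling-system interference.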
GAA glycogen – GAA glycogen-cleavage inhibition or activation; recombinant GAA, glycogen substrate, Amplex Red glucose oxidase fluorescence; Potency, µM (highest dose often 76.4 µM), for inactives: at the top dose activity change, negative = inhibition, actives largely listed as inhibitors; 300,000 compounds, 0.38% hits;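 note: potency is the fitted concentration of half-maximal effect; 0% = full enzyme reaction and -100% = no-enzyme basal signal; the screen sought inhibitors and activators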
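Natural-substrate format: glycogen cleavage by 4 nM human enzyme, glucose read by Amplex Red coupling (Ex 573, Em 610 nm). Normalized to enzyme and no-enzyme controls.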
GAA inhib – inhibitors of human lysosomal alpha-glucosidase | purified human GAA, 4-MU-alpha-glucoside fluorescence | Potency, µM (doses to about 76.9 µM), for the others: at the top dose activity change, negative = inhibition, hits mostly inhibitors | P10253 | 200,000 compounds, 0.005% hits;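 note: potency is the fitted concentration of half-maximal effect; plate controls were uninhibited enzyme wells for no effect and no-enzyme background for full effect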
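AC50 values come from Hill fits of compound titrations (up to 77 uM) against 4 nM human enzyme. Substrate 4-methylumbelliferyl-alpha-D-pyranoside at 400 uM, pH 5.0 citrate buffer, 20 min room temperature; fluorescence Ex 365/Em 440 after alkaline stop.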
aGlu spleen mod – lysosomal alpha-glucosidase (human) modulation | human spleen homogenate, 4-MU-alpha-glucoside fluorescence | Potency, µM (doses to about 79.9 µM), for inactives: at the highest dose activity change, negative = inhibition, actives largely listed as inhibitors | 240,000 compounds, 0.006% hits | AID 2112;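 note: potency is the fitted concentration of half-maximal effect; 0% = enzyme with vehicle and -100% = no enzyme basal signal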
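Human spleen homogenate (1 ug) with 4-methylumbelliferyl-alpha-D-glucopyranoside (1 mM final) in 50 mM citrate/phosphate pH 5.0, 0.01% Tween-20; 40 min at 37 C. Stopped at pH 10; 4-MU fluorescence Ex 365/Em 440 nm; AC50 by Hill fit.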
* hit, by the source's call; ? = inconclusive; · = not tested or not shown; ! = not active in a repeat; [ ] = remark or other dose. Unless noted, calls come from the whole dose curve; as a rule, active = well fitted curve in the direction sought with a large enough effect; inconclusive = small, poorly fitted or top-dose-only effect, or another doubt; inactive = no such curve, though single readings can be large; an effect the other way counts as inactive or inconclusive. Unless noted, % is set by controls: 0 for no effect and ±100 for the full control effect.

SMILES	B2AR arrestin	FBPA coupling cs	GAA glycogen	GAA inhib	aGlu spleen mod
C1=CC2c3ccccc3NC(c3ccncc3)C2C1 (configuration not stated)	3%	-41*	0%	-4%	-13%
O=C(CO)[C@@H](O)C(O)[C@@H](O)CO (some centres not stated)	·	0	·	·	4%
COCCn1c(NC(=S)NC(=O)C2CC2)cc(=O)[nH]c1=O	-1%	-10	31µM*	6%	7%
CCOC(=O)/C(C#N)=C1/C(=O)N(Cc2ccccc2)c2ccccc21	0%	-38*	3%	-4%	14%
CC(=O)N(Cc1ccc(F)cc1)C1=C(NCCc2ccccc2)C(=O)c2ccccc2C1=O	-1%	-47*	-3%	-11%	-12%
CC(=O)N1CCN(C2=Nc3cccc4cccc2c34)CC1	0%	-47*	-11%	-21%	-17%
COc1ccc(OC)c(NC(=O)NC2(C(F)(F)F)Oc3ccccc3O2)c1	0%	-9	35µM*	0%	2%
O=C(Nc1ccc(N2CCOCC2)c(Cl)c1)c1ccc(Br)o1	0%	-32*	-11%	6%	14%
Cc1cc(=O)[nH]c2ccc(S(=O)(=O)Nc3ccccc3)cc12	0%	-8	0%[76.3 µM]	·	·
C/C(CC(=O)Nc1ccc(Cl)cc1Cl)=N\NC(N)=S	0%	2	22µM*	-5%	-4%
Cc1nc2cc(NC(=O)N3CCN(c4ccccn4)CC3)ccc2o1	·	3	5%	0%	4%
Cc1cc2c(nc1C)CCCN2C[C@@H](O)CN1CCN(C)CC1	·	0	·	·	3%[17.4 µM]
CCN(CC)S(=O)(=O)c1cccc(C(=O)N/N=C/c2cccc(O)c2O)c1	3%	-52*	-4%	9%	-4%
O=C1c2c(O)cc(O)cc2O[C@H](c2ccc(O)c(O)c2)[C@@H]1O	-1%	-3	3.2µM*	-6%[15.4 µM]	-4%
N#CCCn1c(=O)c(-c2ccc(Cl)cc2)nc2cnc(Nc3ccccc3)nc21	·	2	·	·	-13%
Cc1cccc(NC(=S)NNC(=S)NCc2ccccc2)c1	0%	1	7.9µM*	-7%	-1%
CC#CC(=O)Nc1cc2c(Nc3ccc(F)c(Cl)c3)ncnc2cn1	·	-44*	·	·	-3%
Cc1ccc(C)c(-n2c3nc(=O)[nH]c(=O)c-3cc3cc([N+](=O)[O-])ccc32)c1	-1%	-47*	12%	-1%	-9%
Oc1ccc(/C=N/NC(=S)NCc2ccco2)cc1	0%	-1	28µM*	-2%	-3%
N#CC1=C2SCN(Cc3ccco3)CN2C(=O)CC1c1ccc(Cl)cc1 (configuration not stated)	0%	-5	-9%	-11%	6%
CCCn1c(-c2ccc(F)cc2)nc2c(NCCN(CC)CC)nc(C)nc21	·	0	·	·	-1%
Cc1ccc(Nc2c(-c3ccc(C)o3)nc3ncccn23)cc1	1%	1	?	·	6%
c1ccc(-c2cnc(CSc3nnc4ccccn34)o2)cc1	0%	-37*	-3%	-5%	-6%
CC(C)CC(NC(=O)C(COC(C)(C)C)NC(=O)C(Cc1ccc(O)cc1)NC(=O)C(CO)NC(=O)C(Cc1c[nH]c2ccccc12)NC(=O)C(Cc1cnc[nH]1)NC(=O)C1CCC(=O)N1)C(=O)NC(CCCN=C(N)N)C(=O)N1CCCC1C(=O)NNC(N)=O (configuration not stated)	·	0	·	·	5%
C#CCCCO/N=C1/C[C@@H](O)[C@@H](O)[C@@H]2[C@@H]3C(=O)N(CC)C(=O)[C@H]3CC[C@@H]12	·	1	·	·	-4%[17.4 µM]
SMILES	B2AR arrestin	FBPA coupling cs	GAA glycogen	GAA inhib	aGlu spleen mod
Cc1cc(C)cc(NC(=S)/C(=C(\[O-])c2ccc(Cl)cc2Cl)[n+]2ccc(C(C)(C)C)cc2)c1	0%	-1	-1%	·	-5%
COc1ccc(N(C)S(=O)(=O)c2cccc(C(=O)OCC(=O)c3c(N)n(C)c(=O)n(C)c3=O)c2)cc1	-1%	·	·	·	·
Cc1c(N=CC=Nc2c(C)n(C)n(-c3ccccc3)c2=O)c(=O)n(-c2ccccc2)n1C	-1%	3	-25%	1%	-3%
Nc1ccccc1Nc1cc(-c2ccccc2)nn1-c1ccccc1	1%	1	?	-11%	-5%
O=C1c2cc(Br)ccc2O[C@@H](c2ccc3c(c2)OCO3)[C@@H]1O	·	0	·	·	-4%
COc1ccc(N2CCN(C(=O)CSc3nc4[nH]ncc4c(=O)n3-c3cccc4ccccc34)CC2)cc1	-1%	-10	-3%	-4%	3%
O=C(O)CSc1cc(NS(=O)(=O)c2ccc(Br)cc2)c2ccccc2c1O	-1%	-44*	-4%	·	·
CCOc1ccc(S(=O)(=O)N2CCN(c3cccc(C(F)(F)F)c3)CC2)cc1OCC	·	·	2%[76.3 µM]	·	·
O=C(N/N=C1/C[C@@H](O)[C@@H](O)[C@@H]2[C@@H]3C(=O)N(Cc4ccc5c(c4)OCO5)C(=O)[C@H]3CC[C@H]12)OCc1ccccc1	·	-1	·	·	1%[17.4 µM]
CCCCCCCC/C=C\C/C=C\C/C=C\CCCC(=O)O	·	5	·	·	-2%
Cc1ccsc1C=Nc1c(C)n(C)n(-c2ccccc2)c1=O	-1%	-1	3.1µM*	6%	2%
O=C1CCCC(=NCc2ccco2)C1	-1%	1	1%	0%	-2%
Cn1c(N)c(C#N)c2c(c1=S)CSC(C)(C)C2	0%	-25	-2%	?	-1%
COc1ccc(C)cc1NC(=O)C1CCN(S(C)(=O)=O)CC1	0%	-1	35µM*	·	·
O=C1c2sc3nc4n(c(=O)c3c2CCC1Br)CCCCC4 (configuration not stated)	0%	-62*	-7%	5%	-9%
Cc1ccc(F)c(C2C3C=CCCC3(C)C(=O)N2Cc2ccccc2)c1 (configuration not stated)	·	9	·	·	-8%
N#Cc1c(NC(=O)c2ccc(Br)o2)n(-c2ccccc2)c2nc3ccccc3nc12	0%	-31*	-4%	·	6%
COc1ccc(C2CC(c3ccccc3)Oc3c(C)ccc(C(C)C)c32)cc1 (configuration not stated)	·	-1	·	·	-3%
Cn1c(SCC(=O)c2ccc(O)c(O)c2)nnc1-c1ccccc1	0%	1	1.8µM*	·	·
CC(C)C[C@@H](CC(=O)N[C@@H](CCCN)CC(=O)N[C@@H]1CCCC[C@H]1C(=O)N[C@H](CC(=O)N[C@@H](CCC(=O)O)CC(=O)O)CC(C)C)NC(=O)[C@@H]1CCCC[C@H]1N	·	0	·	·	0%
CCN(c1cccc(C)c1)S(=O)(=O)c1ccc(-n2cccn2)cc1	0%	·	-20%[76.3 µM]	·	·
COc1ccc(C(=O)c2c(C(F)(F)F)oc3c2C(=O)c2ccccc2C3=O)cc1	0%	-43*	2%	-15%	-5%
